Active and inactive are the calls of the source. How the source made its calls: active means hit-call score of the fitted dose curve at least 0.9, where 1 is the maximum; inactive means score below 0.9.

The assay can be described thus: ATG_M_32_CIS: Attagene CIS-FACTORIAL HepG2 Assay for M32 Transcription Factor (Internal Marker) (AID 2282949).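 Further: background control marker of the multiplexed CIS panel rather than a real target.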 The following applies: HepG2 Attagene cis-factorial M32 reporter, mRNA; actives raise or lower the signal. As for the experimental part:
ATG_CIS is a cell-based, multiplexed-readout assay that uses HepG2, a human liver cell line, with measurements taken at 24 hours after chemical dosing in a 24-well plate.ATG_M_32_CIS is one of 52 assay component(s) measured or calculated from the ATG_CIS assay. It is designed to make measurements of mRNA induction, a form of inducible reporter, as detected with fluorescence intensity signals by Reverse transcription polymerase chain reaction (RT-PCR) and Capillary electrophoresis technology.Data from the assay component ATG_M_32_CIS was analyzed into 1 assay endpoint. This assay endpoint, ATG_M_32_CIS, was analyzed with bidirectional fitting relative to DMSO as the negative control and baseline of activity. Using a type of inducible reporter, measures of mRNA for gain or loss-of-signal activity can be used to understand the background control at the transcription factor-level as they relate to the gene . Furthermore, this assay endpoint can be referred to as a secondary readout, because this assay has produced multiple assay endpoints where this one serves a background control function. To generalize the intended target to other relatable targets, this assay endpoint is annotated to the background measurement intended target family, where the subfamily is internal marker.
Human liver HepG2 cells are transiently transfected with multiple reporter transcription units (MRTUs) in 6-well plates using FuGene 6 reagent (Roche; 3 ml FuGene/1 mg DNA). The MRTU constructs are regulated by a cis-regulating element (promoter). […] A major difference between the CIS and TRANS system is that in CIS activities of endogenous TFs are measured, whereas the TRANS assay evaluates changes in activities of exogenous, chimeric NR-Gal4 proteins. […] At the end of 24 hour incubation, total RNA was isolated using TriZol reagent (Invitrogen). The isolated RNA is then reverse-transcribed using oligo(dT) primer and Mo-MLV reverse transcriptase (Invitrogen) with DNAse I (Ambion) treatment for 30 min. The one-tenth of the produced cDNA was amplified by PCR using Taq DNA polymerase (Invitrogen) and two reporter sequence-specific primers. The PCR products were fluorescently labeled by primer extension with 6-arboxyfluorescein (6-FAM) 5'-labeled reporter sequence-specific primer (2 min at 95 C, 20 s at 68 C and 10 min at 72 C) and these products were digested with 5U of HpaI (New England Biolabs) for 2h at 37 C. The fragments were purified using Qiaquick PCR columns (Qiagen), analyzed on an ABI 3130xL genetic analyzer (Applied Biosystems) with peak positions identified by using a set of X-rhodamine (ROX)-labeled MapMarker1000 molecular weight standards (BioVentures). The raw capillary electrophoresis data was processed using Attagraph software (Attagene).
Consider `OCCN(CCO)CCO`, for which the call was inactive.

For the compound `CNC(=O)O/N=C/C(C)(C)S(C)(=O)=O`, the call was inactive.

As to `O=[N+]([O-])c1c2ccccc2cc2ccccc12`, the compound was called inactive.

With `O=S1(=O)OC(c2cc(Br)c(O)c(Br)c2)(c2cc(Br)c(O)c(Br)c2)c2ccccc21`, the result was inactive.

Turning to `Clc1cnc(Oc2ccc(Oc3ncc(Cl)cc3Cl)cc2)c(Cl)c1`, the compound was called inactive.

Consider `CC(C)(c1ccccc1)c1cc(-n2nc3ccccc3n2)c(O)c(C(C)(C)c2ccccc2)c1`, for which the outcome was inactive.

On to `N#Cc1ccc(Cl)cc1`, for which the result was inactive.

On to `CN(C1CCCCC1)C1CCCCC1`, for which the compound was called inactive.

Take `CC(C)CC(C)(c1ccc(O)cc1)c1ccc(O)cc1`: the outcome was inactive.

On to `O=[N+]([O-])c1cc([As](=O)(O)O)ccc1O`, for which the call was inactive.

In the case of `O=C/C(Cl)=C(/Cl)C(=O)O`, the compound was classed as inactive.

On to `CC(C)(C#N)N=NC(C)(C)C#N`, for which the compound was called inactive.

Turning to `FC(F)OCC(F)(F)C(F)(F)F`, the compound was called inactive.

In the case of `Cc1ccccc1OP(=O)(Oc1ccccc1C)Oc1ccccc1C`, the call was inactive.

Regarding `Cc1cc(Cl)ccc1OCCCC(=O)O`, the compound was classed as inactive.

For the compound `Cl[C@H]1OCCO[C@@H]1Cl`, the result was inactive.

For `CCOP(=S)(OCC)O/N=C(\C#N)c1ccccc1`, the compound was classed as inactive.

Consider `CC(F)(F)CC(F)(F)F`, for which the call was inactive.

In the case of `Clc1ccc(C(Cl)(Cl)Cl)cn1`, the compound was called inactive.

For `c1cc[c]([Sb]([c]2ccccc2)[c]2ccccc2)cc1`, the compound was classed as inactive.

For the compound `c1ccc2c(c1)Oc1ccccc1O2`, the call was inactive.

`C=CC(Cl)CCl` (stereo not given): the outcome was inactive.

With `CN(CCCC(O)c1cccnc1)N=O` (stereo not given), the compound was classed as inactive.

With `Oc1ccc(Cc2ccc(O)cc2)cc1`, the call was inactive.

Turning to `CCC[CH2][Sn]([CH2]CCC)([CH2]CCC)[CH2]CCC`, the compound was called inactive.

For the compound `C#CCOC(=O)/C=C(C)/C=C/CC(C)CCCC(C)C` (stereo not given), the compound was classed as inactive.

For `Cc1ccccc1OP(=O)(Oc1ccccc1)Oc1ccccc1`, the compound was called inactive.

For `O=C(Nc1ccc(Br)cc1)c1cc(Br)cc(Br)c1O`, the compound was classed as inactive.

Consider `Nc1ccc(Br)cc1`, for which the result was inactive.

As for `CCCCN(CCCC)C(=S)S`, the compound was classed as inactive.

In the case of `Brc1c(Br)c(Br)c(Oc2c(Br)c(Br)c(Br)c(Br)c2Br)c(Br)c1Br`, the compound was called inactive.

In the case of `CC[N+](CC)(CC)CC`, the compound was classed as inactive.

As for `O=S(=O)(c1ccc(Cl)cc1)c1cc(Cl)c(Cl)cc1Cl`, the result was inactive.

On to `O=C=Nc1ccc(Cl)cc1`, for which the outcome was inactive.

In the case of `COC(F)(C(F)(F)C(F)(F)F)C(F)(C(F)(F)F)C(F)(F)F` (stereo not given), the compound was called inactive.

Consider `OCCCCO`, for which the result was inactive.

As for `C=CC(F)(C(F)(F)F)C(F)(F)C(F)(F)F` (stereo not given), the outcome was inactive.

For `O=C(O)COc1cc(Cl)c(Cl)cc1Cl`, the result was inactive.

`C=CCOC(F)(C(F)(F)F)C(F)(F)F`: the result was inactive.

In the case of `O=NN1CCCCCCC1`, the compound was called inactive.

Source of the values: PubChem BioAssay (EPA / NIEHS).
